What all share (assay): NCI-60 one-dose screen, 48 h (100 = growth as untreated, 0 = no growth, -100 = all killed)
One assay deals with NCI-H226 lung. The note with it: 10 µM.
In the next assay the test system is NCI-H322M lung. The note with it: 10 µM.
Another assay deals with HOP-62 NSCLC. The note with it: 10 µM.
Another assay relates to NCI-H460 lung. The note with it: 10 µM.
In a further assay the test system is A549/ATCC NSCLC. The note with it: 10 µM.
For another assay, the system named is DU-145 prostate. The note with it: 10 µM.
The next assay has as its system SF-268 CNS. The note with it: 10 µM.
The test system of the next assay is SF-295 CNS. The note with it: 10 µM.
The test system of a further assay is SF-539 CNS. The note with it: 10 µM.
The test system of a further assay is M14 melanoma. The note with it: 10 µM.
Another assay deals with HCT-15 colon. The note with it: 10 µM.
The subject of a further assay is HT29 colon. The note with it: 10 µM.
For a further assay, the system named is SNB-75 CNS. The note with it: 10 µM.
In another assay the test system is SNB-19 CNS. The note with it: 10 µM.
The test system of another assay is U251 CNS. The note with it: 10 µM.
The next assay has as its system PC-3 prostate. The note with it: 10 µM.
The next assay has as its system SK-MEL-5 melanoma. The note with it: 10 µM.
Another assay deals with UACC-62 melanoma. The note with it: 10 µM.
The subject of a further assay is SK-MEL-28 melanoma. The note with it: 10 µM.
Another assay has as its system HL-60(TB) leukemia. The note with it: 10 µM unless noted.

Structures are written as SMILES. Compounds without any hit were thinned out: in the full panel of roughly 83,000, 20% have a hit.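 Note: values are percent growth. 100 is the growth of untreated cells, values between 100 and 0 indicate rising inhibition; between -100 and 0 indicates cell death.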 Values without a mark were called inactive. Activity calls are given as the source filed them. Rule for the calls: active = growth percent below 10; inactive = the rest.

In the case of `CC[C@]12C=CCN3CC[C@@]4(c5ccc(OC)cc5N(C)[C@H]4[C@@](O)(C(=O)OC)[C@@H]1OC(=O)CCC[P+](C1CCCCC1)(C1CCCCC1)C1CCCCC1)[C@@H]32`, the growth was -20% (active) with NCI-H226 lung; 24.5% with NCI-H322M lung; 4.26% (active) in the assay with HOP-62 NSCLC; 4.64% (active) with NCI-H460 lung; 14.1% in the assay on A549/ATCC NSCLC; 15.7% in the assay on DU-145 prostate. Also, the growth was -54.1% (active) with SF-268 CNS; -13.5% (active) with SF-295 CNS; -86.5% (active) with SF-539 CNS; -78% (active) in the assay with M14 melanoma; 76.6% in the assay with HCT-15 colon; -56.7% (active) with HT29 colon. The growth in the assay on SNB-75 CNS is -61.4% (active); with SNB-19 CNS, -60% (active); with U251 CNS, -82.5% (active); in the assay with PC-3 prostate it was -12% (active); in the assay with SK-MEL-5 melanoma, -98.4% (active); in the assay with UACC-62 melanoma it was -97.3% (active). The values for the growth in the assay on SK-MEL-28 melanoma and in the assay on HL-60(TB) leukemia were -85.9% (active) and -37.1% (active), respectively.
Regarding `CCOP(=O)(OCC)C(NC(C)=O)C(=O)SCCN` (stereo not given), the growth with NCI-H226 lung was 106%; in the assay on NCI-H322M lung, 102%; with HOP-62 NSCLC, 107%; in the assay on NCI-H460 lung it was 121%; in the assay on A549/ATCC NSCLC, 107%; with DU-145 prostate it was 122%. Also, the growth is 125% with SF-268 CNS; 93.2% in the assay with SF-295 CNS; 97.5% in the assay with SF-539 CNS; 106% in the assay on M14 melanoma; 102% with HCT-15 colon; 113% with HT29 colon. Also, the growth with SNB-75 CNS was 99.1%; with SNB-19 CNS it was 96.9%; in the assay on U251 CNS, 106%; with PC-3 prostate it was 116%; in the assay with SK-MEL-5 melanoma it was 99.1%; in the assay with UACC-62 melanoma, 95.8%. Besides, the growth in the assay with SK-MEL-28 melanoma is 108%; with HL-60(TB) leukemia it was 99.2%.
In the case of `C=CCN=C([Se])NC(=O)c1ccc2c(c1)OCO2`, the growth in the assay with NCI-H226 lung was 119%; in the assay on NCI-H322M lung, 14.8%; in the assay with HOP-62 NSCLC it was 26.9%; in the assay on NCI-H460 lung, 18.3%; with A549/ATCC NSCLC, 40.4%; with DU-145 prostate, 101%. For the same compound, the growth was 110% in the assay on SF-268 CNS; 13.7% in the assay with SF-295 CNS; 67.3% in the assay on SF-539 CNS; 86.8% in the assay with M14 melanoma; 97.1% with HCT-15 colon; 96% with HT29 colon. Further, the growth with SNB-75 CNS was 26%; with SNB-19 CNS, 39.2%; with U251 CNS, 36.2%; in the assay with PC-3 prostate it was 40.1%; in the assay on SK-MEL-5 melanoma, 90.8%; in the assay with UACC-62 melanoma it was 97.9%. Further, the results for the growth with SK-MEL-28 melanoma and in the assay with HL-60(TB) leukemia were 111% and 106%, respectively.
For `COCCOCCOCCOc1ccc(-n2cc(CCCN(CCNc3ccnc4cc(Cl)ccc34)C(=O)CCC(=O)O[C@@H]3O[C@@H]4OC5(C)CC[C@H]6[C@H](C)CC[C@@H]([C@H]3C)[C@@]46OO5)nn2)cc1`, the growth in the assay on NCI-H226 lung was 53.5%; in the assay with NCI-H322M lung, 69.2%; in the assay with HOP-62 NSCLC, 61.2%; with NCI-H460 lung, 52%; in the assay with A549/ATCC NSCLC, 46.1%; with DU-145 prostate, 62%. Also, the growth was 56.9% in the assay with SF-268 CNS; 40.5% in the assay with SF-295 CNS; 47.4% in the assay with SF-539 CNS; 34.8% in the assay with M14 melanoma; 14.2% with HCT-15 colon; 20.6% in the assay on HT29 colon. The growth in the assay on SNB-75 CNS was 57.6%; in the assay with SNB-19 CNS, 56.3%; in the assay on U251 CNS, 46%; with PC-3 prostate it was 32.3%; in the assay on SK-MEL-5 melanoma, -16.4% (active); with UACC-62 melanoma, 37%. Moreover, the growth is 53.1% with SK-MEL-28 melanoma and -27.5% (active) with HL-60(TB) leukemia.
Regarding `COc1cc(OC)c(/C=C/C(=O)c2nc3ccccc3n2Cc2ccc(F)cc2)c(OC)c1`, the growth with NCI-H226 lung was 72.8%; in the assay on NCI-H322M lung it was 104%; with HOP-62 NSCLC it was 58.9%; with NCI-H460 lung, 58.9%; in the assay on A549/ATCC NSCLC, 88.6%; in the assay with DU-145 prostate, 92.1%. For the same compound, the growth is 72.1% in the assay on SF-268 CNS; 75.7% with SF-295 CNS; 60.9% in the assay on SF-539 CNS; 103% in the assay with M14 melanoma; 78.9% in the assay on HCT-15 colon; 90.2% with HT29 colon. Besides, the growth in the assay with SNB-75 CNS was 0.098% (active); in the assay with SNB-19 CNS it was 51.5%; with U251 CNS, 101%; with PC-3 prostate, 71%; with SK-MEL-5 melanoma, 88.6%; in the assay with UACC-62 melanoma it was 62.5%. Besides, the growth is 92.8% in the assay on SK-MEL-28 melanoma and 67.7% in the assay on HL-60(TB) leukemia.
Regarding `CC12OOC(C)(OO1)C2CCC(=O)NCCCNc1ccnc2cc(Cl)ccc12` (stereo not given), the growth is 94% in the assay on NCI-H226 lung; 97.1% in the assay on NCI-H322M lung; 95.1% with HOP-62 NSCLC; 88.6% in the assay on NCI-H460 lung; 87.8% in the assay on A549/ATCC NSCLC; -74.4% (active) in the assay on DU-145 prostate. The growth is 101% with SF-268 CNS; 102% in the assay with SF-295 CNS; 52.9% in the assay with SF-539 CNS; 86% in the assay with M14 melanoma; -45.1% (active) with HCT-15 colon; 35% with HT29 colon. Also, the growth in the assay with SNB-75 CNS is 103%; in the assay with SNB-19 CNS, 94.1%; in the assay on U251 CNS it was 101%; with PC-3 prostate it was 84.1%; with SK-MEL-5 melanoma, 86.4%; with UACC-62 melanoma it was 87.2%. Moreover, the figures for the growth with SK-MEL-28 melanoma and in the assay on HL-60(TB) leukemia were 72% and 96.6%, respectively.
On to `O=C(/C=C/c1ccccc1Cl)c1nc2ccccc2n1Cc1ccc(F)cc1`, for which the growth was -75.1% (active) with NCI-H226 lung; -42.1% (active) in the assay on NCI-H322M lung; -77.5% (active) in the assay on HOP-62 NSCLC; -54.6% (active) with NCI-H460 lung; -44.3% (active) in the assay with A549/ATCC NSCLC; -34.8% (active) in the assay with DU-145 prostate. Moreover, the growth was -2.61% (active) with SF-268 CNS; -86.8% (active) with SF-295 CNS; -94.4% (active) in the assay on SF-539 CNS; -79.4% (active) in the assay on M14 melanoma; -83.1% (active) in the assay with HCT-15 colon; -85.6% (active) with HT29 colon. In addition, the growth is 6.88% (active) with SNB-75 CNS; -79.2% (active) in the assay with SNB-19 CNS; -87.5% (active) in the assay on U251 CNS; -57.3% (active) in the assay with PC-3 prostate; -86.5% (active) in the assay with SK-MEL-5 melanoma; -93.2% (active) in the assay with UACC-62 melanoma. For the same compound, the results for the growth in the assay on SK-MEL-28 melanoma and in the assay with HL-60(TB) leukemia were -86.2% (active) and -38.4% (active), respectively.
